Source: PubChem (NMMLSC)
RGS8-Gao = regulators of human RGS8-Galphao interaction; P09471; multiplexed bead flow cytometry, RGS8-Galphao binding; actives lie on both sides; response (percent of control binding), % at 10 µM; 220,000 tested, 0.34% active; in the data active means response below about 60% or above about 140%; inactive means in between;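 further: Galphao activated as the GDP aluminium fluoride complex binding bead-coupled RGS8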
Target sequence (P09471 whole entry, looked up): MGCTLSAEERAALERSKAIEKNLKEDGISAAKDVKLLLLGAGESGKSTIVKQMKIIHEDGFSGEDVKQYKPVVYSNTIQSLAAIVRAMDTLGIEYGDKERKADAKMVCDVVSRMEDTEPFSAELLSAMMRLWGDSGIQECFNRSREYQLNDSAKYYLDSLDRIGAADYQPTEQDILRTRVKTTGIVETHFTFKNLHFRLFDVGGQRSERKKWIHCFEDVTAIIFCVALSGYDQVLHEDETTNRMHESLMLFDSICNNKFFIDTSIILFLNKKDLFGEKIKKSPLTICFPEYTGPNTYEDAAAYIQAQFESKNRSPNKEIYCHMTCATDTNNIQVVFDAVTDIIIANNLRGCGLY
RGS7-Gao reg = modulates binding of RGS7 to human Galphao; P09471; Multiplexed bead flow cytometry; actives lie on both sides; binding response (% of control), % at 10 µM; 220,000 tested, 0.35% active; in the data active means binding response below about 49% or above about 150%; inconclusive means no clear call, values can overlap the other calls; inactive means in between;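 further: fluorescent Galphao held in activated GDP-AlF4 state binding bead-coupled RGS7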
Avidin bead fluor = avidin bead compound fluorescence profile. Avidin beads, compound fluorescence 488/530 nm, flow cytometry; stronger effect = higher value. fluorescence (KMESF) at 10 µM. 220,000 tested, 0.38% active. AID 1775; in the data active means fluorescence above about 47
RGS4-Gao reg = modulates binding of RGS4 to human Galphao. 220,000 tested, 0.33% active. P09471. AID 1415. binding response (% of control), % at 10 µM. Multiplexed bead flow cytometry; actives lie on both sides; in the data active means binding response below about 49% or above about 150%; inactive means in between;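 further: fluorescent Galphao activated with aluminum fluoride binding bead-coupled RGS4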
RGS16-Gao HTS = regulators of human RGS16-Galphao interaction; O15492+P09471; binding response (% of control), % at 10 µM; bead-based flow cytometry RGS16-Galphao binding, fluorescence; actives lie on both sides; 220,000 tested, 0.38% active;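 further: Galphao activated by GDP with aluminum fluoride before binding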
Target sequence (O15492 whole entry, looked up): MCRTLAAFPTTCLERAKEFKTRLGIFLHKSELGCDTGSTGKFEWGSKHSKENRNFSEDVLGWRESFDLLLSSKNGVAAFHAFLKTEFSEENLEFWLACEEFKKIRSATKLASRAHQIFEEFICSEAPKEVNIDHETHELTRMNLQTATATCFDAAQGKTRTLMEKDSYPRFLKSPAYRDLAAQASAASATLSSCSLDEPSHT
Target sequence (P09471 whole entry, looked up): as the sequence (P09471 whole entry, looked up) above
GSH bead fluor = compound fluoresces at 488/530 nm on GSH beads; AID 1776; fluorescence (KMESF) at 10 µM; 190,000 tested, 0.25% active; GSH beads flow cytometry, compound fluorescence 488/530 nm; stronger effect = higher value; in the data active means fluorescence above about 89;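 further: glutathione beads carrying GST-tagged Bcl family fusion proteins plus one bare bead set; values are compound well signal with DMSO vehicle wells as background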
RGS-Gao = regulators of human RGS4-Galphao interaction; shares compounds with RGS16-Gao HTS; multiplexed bead flow cytometry, RGS–Galpha-o binding; RGS4–Galpha-o binding response, % at 10 µM; 1,600 tested, 99% active;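 further: fluorescently labeled Galpha-o bound to GDP with aluminium fluoride binding biotinylated RGS beads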
Biotin-avidin = biotin-avidin bead binding disruption counter-screen | shares compounds with RGS16-Gao HTS | AID 1783 | inhibition, % at 10 µM | streptavidin beads, fluorescein-biotin binding, flow cytometry | 1,700 tested, under 10 active;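 active means inhibition above 50%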;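 further: median green fluorescence of gated singlet beads compared with DMSO control wells; 0% = DMSO wells and 100% = complete loss of bead fluorescence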
RGS8-Gao confirm = confirmation of regulators of human RGS8-Galphao interaction | shares compounds with RGS16-Gao HTS | bead-based flow cytometry RGS8-Galphao binding, fluorescence; actives lie on both sides | binding response (% of control), % at 10 µM | 1,700 tested, 3% active | AID 1836; in the data active means binding response below about 72% or above about 130%; inactive means in between;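 further: Galphao activated as GDP AlF4 complex before binding bead RGS8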
RGS7-Gao confirm = confirmation of regulators of human RGS7-Galphao interaction. shares compounds with RGS16-Gao HTS. bead-based flow cytometry RGS7-Galphao binding; actives lie on both sides. response (percent of control binding), % at 10 µM. 1,700 tested, 7.8% active. AID 1837; in the data active means response below about 75% or above about 130%; inactive means in between;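 further: fluorescent Galphao activated with GDP and aluminum fluoride binding bead-coupled RGS7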
RGS16-Gao single = RGS16-Galphao interaction regulation, single point confirmation; AID 1838; 1,700 tested, 4% active; response (% of control binding), % at 10 µM; bead-based flow cytometry, RGS16-Galphao binding; actives lie on both sides; shares compounds with RGS16-Gao HTS; in the data active means response below about 74% or above about 130%; inactive means in between;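 further: Galphao activated as the GDP aluminium fluoride complex binding bead-coupled RGS16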
RGS4-Gao single = confirmation of regulators of human RGS4-Galphao interaction; binding response (% of control), % at 10 µM; 1,700 tested, 4% active; shares compounds with RGS16-Gao HTS; RGS4-Galphao binding, multiplexed bead flow cytometry; actives lie on both sides; AID 1840; in the data active means binding response below about 74% or above about 130%; inactive means in between
RGS19-Gao conf = RGS19-Galphao interaction regulation, single point confirmation; shares compounds with RGS16-Gao HTS; bead-based flow cytometry RGS19-Galphao binding; actives lie on both sides; response (percent of control binding), % at 10 µM; 1,700 tested, 5% active; AID 1841; in the data active means response below about 50% or above about 160%; inactive means in between;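 further: 100% = no compound control and 0% = blank background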
* marks the source's active call; other numbers are inactive results; u = inconclusive; x = no result shown; [ ] = dose if it differs, or a comment. Compounds with a hit are over-represented: about 1.2% of the library has one in this group of screens. Unless noted, how the calls were made is not given here.

SMILES | RGS8-Gao | RGS7-Gao reg | Avidin bead fluor | RGS4-Gao reg | RGS16-Gao HTS | GSH bead fluor | RGS-Gao | Biotin-avidin | RGS8-Gao confirm | RGS7-Gao confirm | RGS16-Gao single | RGS4-Gao single | RGS19-Gao conf
O=C(CN1CC=C(c2ccccc2)CC1)Nc1cc(Cl)ccc1Cl | 100.2 | 103.6 | 11 | 104.5 | 101.0 | 4 | x | x | x | x | x | x | x
Cc1nnc2ccc(N3CCN(C)CC3)nn12 | 144.5*[activator] | 111.3 | 5 | 120.9 | 451.6 | 52 | 120.9* | 0.7 | 103.2 | 107.1 | 104.6 | 106.6 | 109.7
CCCCCCC[n+]1ccc(-c2cc[n+](CCCCCCC)cc2)cc1 | 78.9 | 107.2 | 3 | 115.0 | 12.9* | 9 | 115.0* | 1.4 | 106.7 | 102.2 | 106.8 | 103.4 | 102.3
CN1C(=O)N(C)C(=O)C2(Cc3c(nc4ccccn4c3=O)N3CCc4ccccc4C32)C1=O (configuration not stated) | 103.2 | 100.2 | 6 | 105.5 | 110.3 | 36 | x | x | x | x | x | x | x
COc1cc(CC2(CCc3ccncc3)C(=O)N(C)C(=O)N(C)C2=O)cc(OC)c1OC | 57.9* | 59.1 | 4 | 101.4 | 86.9 | 12 | 101.4* | 1.6 | 97.3 | 92.1 | 94.9 | 93.5 | 92.4
C/C(=N\NC(=O)c1ccncc1)c1c(O)n(-c2ccccc2)c(=O)[nH]c1=O | 102.5 | u | 3 | 100.7 | 103.9 | x | x | x | x | x | x | x | x
COc1ccc(Cn2c(O)c(C=NCCN3CCOCC3)c(=O)[nH]c2=O)cc1 | 103.9 | 105.1 | 7 | 105.6 | 118.6 | 28 | x | x | x | x | x | x | x
CCN1CCN(c2ccc([N+](=O)[O-])cc2C(=O)OC)CC1 | 102.5 | 98.7 | 13 | 100.8 | 107.1 | 15 | x | x | x | x | x | x | x
COc1ccccc1/C=N/N=C(/N)N[N+](=O)[O-] | 100.9 | 112.0 | 16 | 113.2 | 110.3 | 11 | x | x | x | x | x | x | x
COc1cccc(C(=O)C2CCCN(Cc3ccc4nsnc4c3)C2)c1 (configuration not stated) | 48.3* | 25.6* | 2 | 72.3 | 89.1 | 17 | 72.3* | -0.2 | 108.8 | 118.5 | 110.9 | 107.1 | 105.6
CC1C(c2cccs2)=[N+]([O-])C(C)(C(=O)c2cccs2)N1O (configuration not stated) | 146.6*[activator] | 158.7*[activator] | 4 | 156.7*[activator] | 160.3 | 10 | x | 0.3 | 99.1 | 93.5 | 95.5 | 96.9 | 77.2
Cc1ccc(S(=O)(=O)N2CCCCC2)cc1NC(=O)CN1CC=C(c2ccccc2)CC1 | 142.0*[activator] | 121.6 | 14 | 117.7 | 331.8 | 18 | 117.7* | 0.4 | 110.5 | 114.2 | 109.8 | 112.3 | 106.9
O=C(Nc1ccccc1)c1cc([N+](=O)[O-])ccc1N1CCNCC1 | 59.5* | u | 5 | 89.5 | 95.7 | 12 | 89.5* | -1.9 | 104.5 | 100.6 | 104.9 | 104.0 | 92.7
CC(=O)OC1N=C(c2ccccc2Cl)c2cc(Br)ccc2NC1=O (configuration not stated) | 101.7 | u | 7 | 102.0 | 101.0 | x | x | x | x | x | x | x | x
CN(C)C(=O)Oc1ccc(Cl)c2cccnc12 | 57.2* | 80.1 | 2 | 75.2 | 29.0 | 11 | 75.2* | 1.0 | 99.2 | 100.4 | 103.0 | 100.5 | 102.6
CN1CCN(c2ccc([N+](=O)[O-])cc2Cl)CC1 | 55.4* | 48.9* | 2 | 78.2 | 97.4 | 19 | 78.2* | -0.5 | 104.5 | 103.0 | 102.2 | 100.0 | 111.4
CC1CN(c2ccc([N+](=O)[O-])cc2Cl)CCN1 (configuration not stated) | 9.2* | 7.2* | x | 10.6* | 1.8* | 15 | x | -1.6 | 97.7 | 90.5 | 92.0 | 95.2 | 80.2
COc1ccc(C=C2C(=O)N(C)C(=O)N(C)C2=O)cc1CSc1ccccn1 | 95.0 | 95.2 | 15 | 96.5 | 101.7 | 23 | x | x | x | x | x | x | x
COc1ccc(C=C2C(=O)N(C)C(=O)N(C)C2=O)cc1COc1ccc(NC(C)=O)cc1 | 90.2 | u | 5 | 95.2 | 100.8 | x | x | -0.4 | 89.3 | 88.6 | 96.6 | 91.7 | 76.9
COc1ccc(C(=O)C2(C)N(O)C(C)C(c3cccs3)=[N+]2[O-])cc1 (configuration not stated) | 102.7 | 96.5 | 4 | 102.2 | 95.8 | 28 | x | x | x | x | x | x | x
OC(Cn1c2ccccc2c2ccccc21)C[n+]1cccc2ccccc21 (configuration not stated) | 97.4 | 153.5*[activator] | 78* | 122.7 | 101.9 | 49 | 122.7* | -1.8 | 102.4 | 141.1*[activator] | 103.1 | 131.8*[activator] | 199.0*[activator]
CN(C)C(=O)Oc1c(Cl)cc(Cl)c2ccccc12 | 97.8 | 99.0 | 16 | 106.3 | 104.2 | 11 | x | x | x | x | x | x | x
O=C1NC(=O)C(=Cc2ccc3ccccc3c2)C(=O)N1 | 99.5 | u | 6 | 99.7 | 100.0 | x | x | x | x | x | x | x | x
CC(O)(CS(=O)(=O)c1ccc(F)cc1)C(=O)Nc1ccc(C#N)c(C(F)(F)F)c1 (configuration not stated) | 102.9 | 99.7 | 8 | 100.2 | 99.6 | 68 | x | x | x | x | x | x | x
CN1CCN(c2cc([N+](=O)[O-])ccc2Cl)CC1 | 103.2 | 100.8 | 10 | 103.3 | 100.1 | 14 | x | x | x | x | x | x | x
CC1CN(c2cc([N+](=O)[O-])ccc2Cl)CC(C)N1 (configuration not stated) | 98.4 | 100.9 | 10 | 101.9 | 100.1 | 29 | x | x | x | x | x | x | x
CNP(=S)(NC)OCCOc1ccc(OC)cc1 | 106.0 | 110.6 | 7 | 110.7 | 111.0 | 36 | x | x | x | x | x | x | x
CCCC[N+]12CCC(CC1)C(=C(c1ccccc1)c1ccccc1)C2 | 106.8 | 112.9 | 13 | 111.6 | 111.4 | 12 | x | x | x | x | x | x | x
O=C(Cc1ccccc1)N1CCN(C/C=C/c2ccccc2)CC1 | 28.6* | 7.9* | 4 | -8.3* | -0.6* | 10 | x | 1.0 | 103.4 | 104.4 | 104.0 | 102.7 | 112.6
